The supplement of paper PMC7411054
Structures can show the parent of a compound that is named as a salt.

Key:
Conditions in all cases: treatment time: 24 h
[1] = test system: A549-ACTB-RAB5A; assay: lowest phenotypically active concentration; higher = less potent
How it was run: (§1)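 Four wells per concentration (0.3, 1, 3 or 9 µM) were treated for 24 h in each of fifteen gene-edited reporter lines from A549, HepG2 and WPMY1 cells, then imaged live. After normalising live-cell features to solvent control wells, deviation was defined as ≥3 of 4 wells lying past the 95th percentile of control Euclidean distances. Reproducibility was defined as a median replicate Pearson correlation above the 95th percentile of non-replicates. Both had to hold for phenotypic activity.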

[2] = test system: A549-CANX-COX4; assay: as above
How it was run: as §1

[3] = test system: A549-GM130-SQSTM1; assay: as above
How it was run: as §1

[4] = test system: A549-TP53BP1-CLTA; assay: as above
How it was run: as §1

[5] = test system: A549-TUBA1B-RELA; assay: as above
How it was run: as §1

[6] = test system: A549-ACTB-RAB5A; assay: phenotypically active (imaging signature differs from DMSO and reproducible) at any of 0.3-9 uM (binary (1 = active, 0 = inactive)); higher = active
How it was run: as §1

[7] = test system: A549-CANX-COX4; assay: as above
How it was run: as §1

[8] = test system: A549-GM130-SQSTM1; assay: as above
How it was run: as §1

[9] = test system: A549-TP53BP1-CLTA; assay: as above
How it was run: as §1

[10] = test system: A549-TUBA1B-RELA; assay: as above
How it was run: as §1

[11] = test system: HepG2-ACTB-RAB5A; assay: as above
How it was run: as §1

[12] = test system: HepG2-CANX-COX4; assay: as above
How it was run: as §1

[13] = test system: HepG2-GM130-SQSTM1; assay: as above
How it was run: as §1

[14] = test system: HepG2-TP53BP1-CLTA; assay: as above
How it was run: as §1

[15] = test system: HepG2-TUBA1B-RELA; assay: as above
How it was run: as §1

[16] = test system: WPMY1-ACTB-RAB5A; assay: as above
How it was run: as §1

[17] = test system: WPMY1-CANX-COX4; assay: as above
How it was run: as §1

[18] = test system: WPMY1-GM130-SQSTM1; assay: as above
How it was run: as §1

[19] = test system: WPMY1-TP53BP1-CLTA; assay: as above
How it was run: as §1

[20] = test system: WPMY1-TUBA1B-RELA; assay: as above
How it was run: as §1

Structure (SMILES)	lowest phenotypically active concentration [1] [µM]	lowest phenotypically active concentration [2] [µM]	lowest phenotypically active concentration [3] [µM]	lowest phenotypically active concentration [4] [µM]	lowest phenotypically active concentration [5] [µM]	phenotypically active [6]	phenotypically active [7]	phenotypically active [8]	phenotypically active [9]	phenotypically active [10]	phenotypically active [11]	phenotypically active [12]	phenotypically active [13]	phenotypically active [14]	phenotypically active [15]	phenotypically active [16]	phenotypically active [17]	phenotypically active [18]	phenotypically active [19]	phenotypically active [20]
CCCCc1oc2ccccc2c1C(=O)c1cc(I)c(OCCN(CC)CC)c(I)c1 [amiodarone]	3	9	9	9	3	1 (active)	1 (active)	1 (active)	1 (active)	1 (active)	1 (active)	1 (active)	1 (active)	1 (active)	1 (active)	1 (active)	1 (active)	1 (active)	1 (active)	1 (active)
CC(C)(C)c1cnc(CSc2cnc(NC(=O)C3CCNCC3)s2)o1	≤ 0.3	≤ 0.3	≤ 0.3	≤ 0.3	≤ 0.3	1 (active)	1 (active)	1 (active)	1 (active)	1 (active)	1 (active)	1 (active)	1 (active)	1 (active)	1 (active)	1 (active)	1 (active)	1 (active)	1 (active)	1 (active)
CON(C)C(=O)N1N=C(c2cc(F)ccc2F)S[C@@]1(CCCN)c1ccccc1 [ARRY 520 trifluoroacetate]	≤ 0.3	≤ 0.3	≤ 0.3	≤ 0.3	≤ 0.3	1 (active)	1 (active)	1 (active)	1 (active)	1 (active)	1 (active)	1 (active)	1 (active)	1 (active)	1 (active)	1 (active)	1 (active)	1 (active)	1 (active)	1 (active)
Oc1cccc(Nc2ccnc3cc(-c4cccc(CN5CCOCC5)c4)sc23)c1 [LCB 03-0110 dihydrochloride]	1	3	1	3	1	1 (active)	1 (active)	1 (active)	1 (active)	1 (active)	1 (active)	1 (active)	1 (active)	1 (active)	1 (active)	1 (active)	1 (active)	1 (active)	1 (active)	1 (active)
COc1cc2c(Nc3ccc(Br)cc3F)ncnc2cc1OCC1CCN(C)CC1 [vandetanib]	1	3	1	3	1	1 (active)	1 (active)	1 (active)	1 (active)	1 (active)	1 (active)	1 (active)	1 (active)	1 (active)	1 (active)	1 (active)	1 (active)	1 (active)	1 (active)	1 (active)
CNC(=O)Nc1ccc(-c2nc(N3CC4CCC(C3)O4)c3cnn(C4CCC5(CC4)OCCO5)c3n2)cc1	≤ 0.3	≤ 0.3	≤ 0.3	≤ 0.3	≤ 0.3	1 (active)	1 (active)	1 (active)	1 (active)	1 (active)	1 (active)	1 (active)	1 (active)	1 (active)	1 (active)	1 (active)	1 (active)	1 (active)	1 (active)	1 (active)
COc1ccc(-c2cc3c(C)nc(N)nc3n([C@H]3CC[C@H](OCCO)CC3)c2=O)cn1	≤ 0.3	≤ 0.3	≤ 0.3	≤ 0.3	≤ 0.3	1 (active)	1 (active)	1 (active)	1 (active)	1 (active)	1 (active)	1 (active)	1 (active)	1 (active)	1 (active)	1 (active)	1 (active)	1 (active)	1 (active)	1 (active)
CC[C@H](CO)Nc1nc(NCc2ccc(-c3ccccn3)cc2)c2ncn(C(C)C)c2n1	≤ 0.3	≤ 0.3	≤ 0.3	≤ 0.3	≤ 0.3	1 (active)	1 (active)	1 (active)	1 (active)	1 (active)	1 (active)	1 (active)	1 (active)	1 (active)	1 (active)	1 (active)	1 (active)	1 (active)	1 (active)	1 (active)
COc1cc2c(NC3CCN(C(C)C)CC3)nc(N3CCC(F)(F)CC3)nc2cc1OCCCN1CCCC1	≤ 0.3	9	≤ 0.3	3	≤ 0.3	1 (active)	1 (active)	1 (active)	1 (active)	1 (active)	1 (active)	1 (active)	1 (active)	1 (active)	1 (active)	1 (active)	1 (active)	1 (active)	1 (active)	1 (active)
